Bioassay records as filed in PubChem.
This is a sample that favours compounds with a hit; in the whole collection about 3.3% have one here.
ERb coact inh = ER-beta (human) coactivator binding inhibition. Q92731. TR-FRET ER-beta LBD / SRC1-Cy5 peptide binding; receptor agonist-loaded with 1 µM estradiol. inhibition, % at 25.6 µM. actives 1.3% (n = 86,000). AID 633;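 active means compounds whose percent inhibition of the receptor-coactivator binding signal exceeds about 50% in the single-dose screen, limit read from the data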;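 further: 0% = receptor plus peptide wells without compound and 100% = peptide-only wells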
Target sequence (Q92731 whole entry, looked up, the tested form may be a part): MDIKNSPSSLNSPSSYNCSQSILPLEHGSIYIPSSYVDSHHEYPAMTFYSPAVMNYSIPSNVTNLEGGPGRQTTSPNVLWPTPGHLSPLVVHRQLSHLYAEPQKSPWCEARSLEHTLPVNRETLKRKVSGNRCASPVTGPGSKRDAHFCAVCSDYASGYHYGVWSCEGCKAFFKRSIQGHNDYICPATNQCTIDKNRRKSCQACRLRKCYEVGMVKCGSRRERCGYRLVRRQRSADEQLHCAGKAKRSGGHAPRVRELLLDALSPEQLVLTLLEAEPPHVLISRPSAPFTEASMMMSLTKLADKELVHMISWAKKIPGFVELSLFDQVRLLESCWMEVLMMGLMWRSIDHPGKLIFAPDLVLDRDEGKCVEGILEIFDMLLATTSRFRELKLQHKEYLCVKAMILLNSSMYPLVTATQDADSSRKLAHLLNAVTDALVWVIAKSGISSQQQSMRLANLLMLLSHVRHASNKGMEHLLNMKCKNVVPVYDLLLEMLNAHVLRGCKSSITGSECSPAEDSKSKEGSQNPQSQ
ERa coact pot = enhances coactivator binding to human estrogen receptor alpha; P03372; coactivator binding (% of control), % at 25.6 µM; AID 639; actives 1.3% (n = 86,000); TR-FRET ERalpha-LBD/SRC-Cy5 coactivator binding, 2 h; 100 = basal binding, no effect; in the data active means activity above about 200%;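 further: binding measured in presence of low estradiol as agonist stimulus; 0% = peptide alone without receptor and 100% = receptor with peptide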
Smad3 FoxH1 inh = blocks human Smad3 binding to FoxH1 peptide; AID 630; P84022; actives 0.29% (n = 88,000); TR-FRET Smad3/Dy647-FoxH1 peptide binding, europium anti-His; inhibition, % at 25 µM;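 active means compounds that reduce the energy-transfer binding signal between the protein and its labelled peptide by more than half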;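 further: 0% = Smad3 plus labelled peptide maximal FRET and 100% = peptide-only background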
FAK blocker = inhibitors of human focal adhesion kinase | Q05397 | actives 0.84% (n = 97,000) | inhibition, %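 (tested at 7 µM)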 | AID 727 | biochemical FAK kinase activity assay; in the data active means inhibition above about 19%;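 further: 0% = DMSO and 100% = reference compound high control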
ERa SRC1 inh = blocks coactivator binding to human estrogen receptor alpha | TR-FRET ER-alpha LBD / SRC-1 peptide, estradiol-bound | inhibition, % at 25.6 µM | actives 1.7% (n = 86,000); in the data active means inhibition above about 50%;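 further: 0% = receptor plus peptide control and 100% = peptide only without receptor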
* marks the source's active call; other numbers are inactive results; . = no result shown; [ ] = remark or other dose.

SMILES	ERb coact inh	ERa coact pot	Smad3 FoxH1 inh	FAK blocker	ERa SRC1 inh
COc1nnc(-c2ccc(C)c(S(=O)(=O)NCCO)c2)c2ccccc12	63.8*[fluorescence artefact?]	76.7	8.3	5.3	57.7*
CCOc1ccc(NC(=O)c2cc3cc4ccc(OC)cc4nc3o2)cc1	44.7	194.3	31.8	13.5	56.0*
Cc1cc2cc(CNC(=O)c3ccc(S(=O)(=O)N4CCCC4)cc3)ccc2n1C	31.7	293.0*[fluorescence artefact?]	17.1	-12.4	21.0
COCCCNC(=O)Cn1cc2c(n1)CCCCC2	7.8	114.5	-7.4	.	0.2
N#Cc1c(/N=C/c2ccco2)oc(-c2ccccc2)c1-c1ccccc1	6.3	69.1	-3.0	3.3	2.6
COc1ccc(CCNC(=O)c2ccc3c(=O)n(Cc4ccco4)c(=S)[nH]c3c2)cc1OC	40.0	75.4	-2.0	3.7	61.5*[fluorescence artefact?]
N#Cc1ccccc1Cn1c(=O)n(Cc2ccc(C(=O)NCc3ccco3)cc2)c(=O)c2ccccc21	48.2	172.5	-7.7	.	82.1*[fluorescence artefact?]
CC1(C)Cc2c(C#N)c(SCc3ccccc3)nc(N3CCOCC3)c2CO1	-25.2	110.8	7.8	2.1	-25.0
CC1CCN(S(=O)(=O)c2ccc(NC(=O)Cc3cccs3)cc2)CC1	61.9*	56.7	-4.1	7.6	74.2*
COc1cccc(-c2nc(-c3ccc(NC(=O)c4cccnc4)cc3)no2)c1	17.9	202.7*[fluorescence artefact?]	7.4	8.6	-4.2
C=C(C)c1ccc(C(C)(C)NC(=O)N2CCN(C)CC2)cc1	4.7	536.6*[fluorescence artefact?]	70.6*	4.2	-2.4
Cc1ccc(-n2ncc3c(NCc4ccco4)ncnc32)c(C)c1	21.1	85.8	7.2	.	9.6
O=C(c1cc2n(n1)C(C(F)(F)F)CC(c1ccc(F)cc1)N2)N1CCCC1 (stereo not given)	8.5	106.0	5.0	-6.6	1.2
Nc1c(C(=O)NCc2ccco2)sc2nc3c(cc12)C(=O)CCC3	85.1*[fluorescence artefact?]	76.7	7.7	8.9	82.4*[fluorescence artefact?]
CN(C)C(=O)Cn1c(SCC(=O)N2CCCc3ccccc32)nc2ccccc21	-14.0	828.7*[fluorescence artefact?]	-7.9	8.9	21.3
NC(=O)C1CCN(c2nc(-c3ccccc3)nc3c2oc2ccccc23)CC1	36.5	343.6*[fluorescence artefact?]	-19.7	-2.8	21.9
COc1ccc(NC(=O)c2ccccc2NC(=O)COc2ccccc2)cc1	38.0	211.4*[fluorescence artefact?]	16.7	1.1	56.3*[fluorescence artefact?]
Cc1nc(SCC(=O)NCc2ccco2)c2c(C)c(C)sc2n1	2.0	89.1	-11.1	4.4	1.7
COC(=O)c1cc2n(n1)CCN(Cc1ccc(OC)cc1)C2=O	.	.	.	-0.7	.
COc1ccc(/C=N/Nc2ncc(-c3ccccc3)cn2)c(OC)c1	26.9	422.2*[fluorescence artefact?]	17.8	40.4*	38.5
CCN1CCN(c2ccc(NC(=O)c3cccc4ncccc34)cc2)CC1	63.1*[fluorescence artefact?]	25.3	5.7	11.9	50.0*[fluorescence artefact?]
COc1cc(C(=O)Nc2cnc(NC(=O)C(C)C)cc2C)cc(OC)c1OC	51.8*	151.1	-2.0	-0.8	-6.4
NC(=O)SCC(=O)Nc1ccc2ncccc2c1	.	.	40.5	.	.
NC(=O)C1CCN(c2nc(-c3ccccc3)nc3ccccc23)CC1	2.3	122.5	-3.5	-2.0	-0.8
c1ccc([C@H](c2cccc3c2ccc2ccccc23)[C@H](c2ccccc2)c2cccc3c2ccc2ccccc23)cc1	.	.	-0.4	.	.
SMILES	ERb coact inh	ERa coact pot	Smad3 FoxH1 inh	FAK blocker	ERa SRC1 inh
Cn1c(SCc2cc(=O)n3cc(Br)ccc3n2)nnc1C1COc2ccccc2O1 (stereo not given)	49.3	65.3	-3.4	-6.4	68.2*
O=C(O)[C@H]1CCCC[C@@H]1c1c2ccc(=O)c(O)c-2oc2c(O)c(O)ccc12	.	.	101.2*	.	.
CCCCCNC(=O)C1CC=CCC1C(=O)O (stereo not given)	-2.4	272.6*[fluorescence artefact?]	2.8	0.2	-1.7
C/C(Nc1ccccc1)=C(/C#N)C(N)=O	3.4	93.5	95.6*[fluorescence artefact?]	3.0	-6.3
O=C(Nc1ccc(N2CCCC2)cc1)c1ccccc1F	79.5*[fluorescence artefact?]	17.4	9.9	63.4*	96.2*[fluorescence artefact?]
CCCCNc1nc(SC)nc2nc[nH]c12	.	.	8.2	.	.
CSc1nsc(SC)c1NC(=O)OCC1CCCO1 (stereo not given)	.	.	.	0.7	.
O=C(Cn1cc(C(=O)c2ccco2)c2ccccc21)NC1CCCC1	-1.0	554.2*[fluorescence artefact?]	14.9	-1.6	2.4
O=C(NC(=O)c1ccc(Cl)cc1)Nc1cc(N2CCCCC2)ncn1	65.4*[fluorescence artefact?]	243.4*	8.5	1.0	72.1*[fluorescence artefact?]
O=C1C(=O)c2ccc(-c3ccccc3)cc2-c2ccccc21	-2.3	90.2	65.8*[fluorescence artefact?]	55.6*	24.2
